Among the data in PubChem BioAssay (NCI) are growth values, retold here.

The structures appear in SMILES notation. About 83,000 compounds went through this panel and 20% of them were active in at least one assay; those are over-represented in the sample as a whole.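 How to read the values: 0–100, growth inhibition (40 = 60% inhibited); 0, no net growth; -100 to 0, cell death (-40 = 40% of starting cells died; -100 = all dead).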 Values without a mark were called inactive. Calls of active or inactive are those of the source. Rule for the calls: active = growth percent below 10; inactive = the rest.

The test system of the first assay is EKVX NSCLC. Briefly: NCI-60 one-dose screen, 48 h (100 = growth as untreated, 0 = no growth, -100 = all killed). Particulars: 10 µM unless noted.
With `Cc1ccc(NC(=O)N[C@@H](Cc2cc(F)cc(F)c2)C(=O)NC2C(=O)N3CCC[C@H]3C(=O)N3CCCC[C@H]3C(=O)N[C@@H](C)C(=O)N3C[C@H](C)C[C@H]3C(=O)O[C@H]2C)c(F)c1` (some centres undefined), the growth is 29.5%.

For the compound `COc1ccc(/C=C/C(=O)c2nnn(-c3ccc(C(=O)O)cc3)c2C)cc1OC`, the growth is 93.9%.

Turning to `O=C(Nc1cc(F)cc2cccnc12)c1cnc(N2CCOCC2)cn1`, the growth is 63.6%.

Regarding `Oc1ccccc1-c1nnc(SCc2ccc(O)c3ncccc23)o1`, the growth was 53.1%.

As for `COc1cc(/C=C2\SC(=O)NC2=O)ccc1OCC(=O)Nc1ccc(C(=O)/C=C/c2cc3ccccc3nc2Cl)cc1`, the growth was 77%.

Take `Nc1nc(-c2cccc([N+](=O)[O-])c2)c(N=Nc2ccccc2Cl)s1`: the growth was 79.6%.

With `Oc1ccc(-c2nnc(SCc3ccc(O)c4ncccc34)o2)cc1`, the growth was 15.6%.

Take `C[C@H]1[C@H](C)CC[C@]2(COC(=O)c3cccnc3)CC[C@]3(C)C(=CC[C@@H]4[C@@]5(C)CCCNC(C)(C)[C@@H]5CC[C@]43C)[C@H]12`: the growth is 89.7%.

Take `COc1ccc(N2CCN(C(=O)CSc3ccc(-c4nc5cc(C)c(C)cc5[nH]4)cn3)CC2)cc1`: the growth was 53.3%.

For the compound `Cc1cc(F)cc(NS(=O)(=O)c2ccc(-c3cnc(C4CC4)o3)cc2)c1`, the growth is 34.3%.

For the compound `Oc1ccc(CSc2nnc(-c3ccncc3)o2)c2cccnc12`, the growth is 47.6%.

In the case of `O=C(COc1ccc(/C=C2\SC(=O)NC2=O)cc1)Nc1ccc(C(=O)/C=C/c2cc3ccccc3nc2Cl)cc1`, the growth is 73.1%.

For `O=C(Nc1cccc(Cl)c1)Nc1nc2ccc([N+](=O)[O-])cc2s1`, the growth was 10%.

`Cn1cc(-c2nn3cc(-c4cccnc4)nc3s2)c2cc(F)ccc21`: the growth is 80.9%.

As for `COc1ccc(CCN2C(=O)/C(=C/c3nc(CO)cs3)SC2=S)cc1`, the growth was 95.2%.

Take `C/C(=N\NC(=S)Nc1ccc(Br)cc1)c1cc2ccccc2oc1=O`: the growth is 40.6%.

With `O=C1[C@H]2Cc3c([nH]c4ccccc34)[C@@H](c3ccc(Cl)cc3)N2C(=O)CN1C1CCN(Cc2c(Cl)cccc2Cl)CC1`, the growth was 78.6%.

On to `O=C1[C@H]2Cc3c([nH]c4ccccc34)[C@@H](c3c(Cl)cccc3Cl)N2C(=O)CN1C1CCN(Cc2ccccc2)CC1`, for which the growth is 96.2%.

In the case of `Oc1ccccc1-c1nnc(SCc2ccc(O)c3ncccc23)n1-c1ccccc1`, the growth was -0.459% (active).

As for `CC1=C2C(=C[C@@](C)(COS(N)(=O)=O)[C@@H]2O)C(=O)[C@](C)(O)C12CC2`, the growth was 94.9%.

`CC1(COc2ccc3ncc(C#Cc4cncc(C(=O)Nc5cc(C(C)(C)C)on5)c4)n3n2)COC1`: the growth is 41.5%.

As for `NC(=S)N/N=C(/C=C/c1cn(-c2ccccc2)nc1-c1ccc(Cl)cc1)c1cc2ccccc2oc1=O`, the growth is 35%.

For `O=C(/C=C1\C=CN(CCCCO)c2ccccc21)n1ccc2ccccc21`, the growth is 89.6%.

Consider `Cc1cc(NS(=O)(=O)c2ccc(-c3cnc(C4CC4)o3)cc2)ccc1I`, for which the growth was 42.6%.

Take `Oc1ccc(CSc2nnc(-c3ccccc3)o2)c2cccnc12`: the growth is 33.1%.

`CS(=O)(=O)c1ccc2c(c1)c1c(n2S(=O)(=O)c2ccc(Cl)cc2)CCCC1`: the growth was 48%.

Take `CN(C)C(=O)c1ccccc1-n1cnc2ccccc2c1=O`: the growth was 101%.

For the compound `C=C(C)C(=O)O[C@H]1C[C@@]2(C)OC(=CC2=O)[C@H](C)[C@H](O)[C@H]2OC(=O)C(=C)[C@@H]21`, the growth was 73.6%.

Regarding `O=C(Nc1cc(Cl)cc(Cl)c1)Nc1nc2ccc([N+](=O)[O-])cc2s1`, the growth was 6.9% (active).

For the compound `C#C[C@]1(O)CC[C@H]2[C@@H]3CC=C4c5sc(Nc6ccc(OC)nc6)nc5CC[C@]4(C)[C@H]3CC[C@@]21C`, the growth was 48.7%.

Take `CCOc1ccc2nc(NC(=O)Nc3ccccc3C)sc2c1`: the growth was 72%.

In the case of `CN(c1ccc(Br)cc1)S(=O)(=O)c1ccc(-c2cnc(C3CC3)o2)cc1`, the growth is 43.1%.

For the compound `CCNC(=NCCCN(C)C)N/C(N)=N/c1nc2ccccc2s1`, the growth was 90.9%.

Regarding `Cc1cc(Cl)cc(NS(=O)(=O)c2ccc(-c3cnc(C4CC4)o3)cc2)c1`, the growth is 39.4%.

For `N/C(=N\c1nc2ccc([N+](=O)[O-])cc2s1)C(Cl)(Cl)Cl`, the growth is 52%.

As to `CS(=O)c1nccc(-c2c(-c3ccc(F)c(OCCc4ccc(F)cc4)c3)nc3sccn23)n1` (centres undefined), the growth was 36.1%.

Consider `CN(c1ccc(F)cc1)S(=O)(=O)c1ccc(-c2cnc(C3CC3)o2)cc1`, for which the growth is 46.9%.

With `Cc1cn(-c2cc(NC(=O)c3cncc(C#Cc4cnc5ccc(OCCCS(C)(=O)=O)nn45)c3)cc(C(F)(F)F)c2)cn1`, the growth was 16%.

Another assay deals with SN12C renal. The description is as above. Particulars: 10 µM unless noted.
On to `Cc1ccc(NC(=O)N[C@@H](Cc2cc(F)cc(F)c2)C(=O)NC2C(=O)N3CCC[C@H]3C(=O)N3CCCC[C@H]3C(=O)N[C@@H](C)C(=O)N3C[C@H](C)C[C@H]3C(=O)O[C@H]2C)c(F)c1` (some centres undefined), for which the growth was 23.5%.

Consider `COc1ccc(/C=C/C(=O)c2nnn(-c3ccc(C(=O)O)cc3)c2C)cc1OC`, for which the growth is 92.2%.

As to `O=C(Nc1cc(F)cc2cccnc12)c1cnc(N2CCOCC2)cn1`, the growth was 83.5%.

For the compound `Oc1ccccc1-c1nnc(SCc2ccc(O)c3ncccc23)o1`, the growth is 18.5%.

With `COc1cc(/C=C2\SC(=O)NC2=O)ccc1OCC(=O)Nc1ccc(C(=O)/C=C/c2cc3ccccc3nc2Cl)cc1`, the growth was 93.5%.

As to `Nc1nc(-c2cccc([N+](=O)[O-])c2)c(N=Nc2ccccc2Cl)s1`, the growth was 73.7%.

As to `Oc1ccc(-c2nnc(SCc3ccc(O)c4ncccc34)o2)cc1`, the growth is 6.09% (active).

Consider `O=c1[nH]c2cc(Cl)ccc2n1C1CCN(c2ccc3nnc(Cl)n3n2)CC1`, for which the growth is 95.3%.

With `COc1ccc(N2CCN(C(=O)CSc3ccc(-c4nc5cc(C)c(C)cc5[nH]4)cn3)CC2)cc1`, the growth is 83.2%.

Turning to `Cc1cc(F)cc(NS(=O)(=O)c2ccc(-c3cnc(C4CC4)o3)cc2)c1`, the growth was 44.8%.

`Oc1ccc(CSc2nnc(-c3ccncc3)o2)c2cccnc12`: the growth was 7.4% (active).

As for `O=C(COc1ccc(/C=C2\SC(=O)NC2=O)cc1)Nc1ccc(C(=O)/C=C/c2cc3ccccc3nc2Cl)cc1`, the growth was 87.5%.

With `O=C(Nc1cccc(Cl)c1)Nc1nc2ccc([N+](=O)[O-])cc2s1`, the growth was 4.02% (active).

Take `COc1ccc(CCN2C(=O)/C(=C/c3nc(CO)cs3)SC2=S)cc1`: the growth is 83.6%.

As for `C/C(=N\NC(=S)Nc1ccc(Br)cc1)c1cc2ccccc2oc1=O`, the growth was 35.2%.

`O=C1[C@H]2Cc3c([nH]c4ccccc34)[C@@H](c3ccc(Cl)cc3)N2C(=O)CN1C1CCN(Cc2c(Cl)cccc2Cl)CC1`: the growth is 81.3%.

On to `O=C1[C@H]2Cc3c([nH]c4ccccc34)[C@@H](c3c(Cl)cccc3Cl)N2C(=O)CN1C1CCN(Cc2ccccc2)CC1`, for which the growth was 73.3%.

For the compound `Oc1ccccc1-c1nnc(SCc2ccc(O)c3ncccc23)n1-c1ccccc1`, the growth is 14.5%.

For `CC1=C2C(=C[C@@](C)(COS(N)(=O)=O)[C@@H]2O)C(=O)[C@](C)(O)C12CC2`, the growth was 81.2%.

Take `CC1(COc2ccc3ncc(C#Cc4cncc(C(=O)Nc5cc(C(C)(C)C)on5)c4)n3n2)COC1`: the growth was 30.4%.

For the compound `NC(=S)N/N=C(/C=C/c1cn(-c2ccccc2)nc1-c1ccc(Cl)cc1)c1cc2ccccc2oc1=O`, the growth is 44.3%.

In the case of `O=C(/C=C1\C=CN(CCCCO)c2ccccc21)n1ccc2ccccc21`, the growth was 98.7%.

For `Cc1cc(NS(=O)(=O)c2ccc(-c3cnc(C4CC4)o3)cc2)ccc1I`, the growth is 43.5%.

For `CS(=O)(=O)c1ccc2c(c1)c1c(n2S(=O)(=O)c2ccc(Cl)cc2)CCCC1`, the growth is 33.1%.

Consider `CN(C)C(=O)c1ccccc1-n1cnc2ccccc2c1=O`, for which the growth was 92.7%.

In the case of `C=C(C)C(=O)O[C@H]1C[C@@]2(C)OC(=CC2=O)[C@H](C)[C@H](O)[C@H]2OC(=O)C(=C)[C@@H]21`, the growth was 73.9%.

Turning to `O=C(Nc1cc(Cl)cc(Cl)c1)Nc1nc2ccc([N+](=O)[O-])cc2s1`, the growth is 2.15% (active).

Regarding `C#C[C@]1(O)CC[C@H]2[C@@H]3CC=C4c5sc(Nc6ccc(OC)nc6)nc5CC[C@]4(C)[C@H]3CC[C@@]21C`, the growth was 70.5%.

On to `CCOc1ccc2nc(NC(=O)Nc3ccccc3C)sc2c1`, for which the growth is 58.7%.

With `CN(c1ccc(Br)cc1)S(=O)(=O)c1ccc(-c2cnc(C3CC3)o2)cc1`, the growth was 30.2%.

For `CCNC(=NCCCN(C)C)N/C(N)=N/c1nc2ccccc2s1`, the growth is 82%.

`Cc1cc(Cl)cc(NS(=O)(=O)c2ccc(-c3cnc(C4CC4)o3)cc2)c1`: the growth is 39.6%.

As for `N/C(=N\c1nc2ccc([N+](=O)[O-])cc2s1)C(Cl)(Cl)Cl`, the growth is 79.7%.

As for `CS(=O)c1nccc(-c2c(-c3ccc(F)c(OCCc4ccc(F)cc4)c3)nc3sccn23)n1` (centres undefined), the growth is 93.4%.

Take `CN(c1ccc(F)cc1)S(=O)(=O)c1ccc(-c2cnc(C3CC3)o2)cc1`: the growth was 37.3%.

Regarding `Cc1cn(-c2cc(NC(=O)c3cncc(C#Cc4cnc5ccc(OCCCS(C)(=O)=O)nn45)c3)cc(C(F)(F)F)c2)cn1`, the growth was 16.7%.
